Data: the supplement of paper PMC10849652
About 7,900 targets were measured; listed, in parts, are those with a hit and a random draw of the rest. About 0.6% of all pairs of compound and target were hits.

What was measured:
Assay in all cases: log2 fold change, soluble protein after heating vs DMSO (PISA); higher = thermal stabilisation; K562 cells, 10 uM, 30 min; active = over 0.2 and 3.5 SD of the protein, either way, in both replicates (recomputed)
[1] = compound: CC1=C(C=C(C=C1)NC(=O)C2=CC(=CC=C2)C(C)(C)C#N)NC3=CC4=C(C=C3)N=CN(C4=O)C
How it was run: (§1)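 K562 cells at 2×10^6 cells/mL were exposed to 10 μM compound for 30 min, then aliquots were heated for 3 min across 48°C-58°C, pooled, and extracted in PBS containing 0.5% NP-40 at 4°C. The supernatant after 21,000xg for 90 min was taken as soluble protein and measured by TMTpro 16plex LC-MS/MS with channel sums equalised. Thermal stability is reported relative to control samples, with values from duplicates. Fold changes are given on a log2 scale.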

[2] = compound: CC1=C(C=C(C=C1)NC(=O)C2=CC(=CC=C2)N(C)C)NC(=O)C3=CC=C(C=C3)O
How it was run: as §1

[3] = compound: CC1=CC=C(C=C1)SC2=C3C=C(SC3=CN=C2)C(=O)N
How it was run: as §1

[4] = compound: CC1=NC(=CC=C1)C2=C(N=C(N2)C(C)(C)C)C3=CC4=NC=CN=C4C=C3
How it was run: as §1

Nexturastat A = compound: CCCCN(Cc1ccc(C(=O)NO)cc1)C(=O)Nc1ccccc1 [Nexturastat A]
How it was run: as §1

vemurafenib = compound: CCCS(=O)(=O)Nc1ccc(F)c(C(=O)c2c[nH]c3ncc(-c4ccc(Cl)cc4)cc23)c1F [vemurafenib]
How it was run: as §1

[5] = compound: CCCS(=O)(=O)Nc1ccc(F)c(C(=O)c2c[nH]c3ncc(Cl)cc23)c1F
How it was run: as §1

[6] = compound: CCCc1cc(C)[nH]c(=O)c1CNC(=O)c1cc(-c2ccnc(N3CCN(C)CC3)c2)cc2c1cnn2C(C)C
How it was run: as §1

givinostat = compound: CCN(CC)Cc1ccc2cc(COC(=O)Nc3ccc(C(=O)NO)cc3)ccc2c1 [givinostat]
How it was run: as §1

barasertib = compound: CCN(CCCOc1ccc2c(Nc3cc(CC(=O)Nc4cccc(F)c4)[nH]n3)ncnc2c1)CCOP(=O)(O)O [barasertib]
How it was run: as §1

[7] = compound: CC[C@@H]1C(=O)N(C)c2cnc(Nc3ccc(C(=O)NC4CCN(C)CC4)cc3OC)nc2N1C1CCCC1
How it was run: as §1

volasertib = compound: CC[C@@H]1C(=O)N(C)c2cnc(Nc3ccc(C(=O)N[C@H]4CC[C@H](N5CCN(CC6CC6)CC5)CC4)cc3OC)nc2N1C(C)C [volasertib]
How it was run: as §1

[8] = compound: CC[C@H](C)N1C=C(C2=C(C=C(C=C21)C3=CN=C(C=C3)N4CCNCC4)C(=O)NCC5=C(C=C(NC5=O)C)C)C
How it was run: as §1

epoxomicin = compound: CC[C@H](C)[C@@H](C(=O)N[C@@H]([C@@H](C)O)C(=O)N[C@@H](CC(C)C)C(=O)[C@]1(CO1)C)NC(=O)[C@H]([C@@H](C)CC)N(C)C(=O)C [epoxomicin]
How it was run: as §1

[9] = compound: CCn1c(C(=O)N(C2CC2)C2CC2)cc2c3c(ncn3C)c(Nc3cc(C)n(C)n3)nc21
How it was run: as §1

[10] = compound: CCn1cc(-c2ccnc3[nH]c(-c4cccc(CN(C)C)c4)cc23)c(-c2ccc(NC(=O)N(C)C)cc2)n1
How it was run: as §1

[11] = compound: CN(C)CC(=O)Nc1ccc2[nH]c(=O)c3ccccc3c2c1
How it was run: as §1

rosiglitazone = compound: CN(CCOC1=CC=C(C=C1)C[C@H]2C(=O)NC(=O)S2)C3=CC=CC=N3 (racemic) [rosiglitazone]
How it was run: as §1

[12] = compound: CN1C2=C(C3=C1C(=O)N(N=C3)CC4=CC(=CC=C4)N)SC(=C2)S(=O)C
How it was run: as §1

[13] = compound: CN1CCC(CNc2ccc3ncc(-c4cccc(OC(F)(F)F)c4)n3n2)CC1
How it was run: as §1

Measured: log2 fold change

PCBP1 (UniProt Q15365)
UniProt Q15365, sequence (Q15365 whole entry, looked up): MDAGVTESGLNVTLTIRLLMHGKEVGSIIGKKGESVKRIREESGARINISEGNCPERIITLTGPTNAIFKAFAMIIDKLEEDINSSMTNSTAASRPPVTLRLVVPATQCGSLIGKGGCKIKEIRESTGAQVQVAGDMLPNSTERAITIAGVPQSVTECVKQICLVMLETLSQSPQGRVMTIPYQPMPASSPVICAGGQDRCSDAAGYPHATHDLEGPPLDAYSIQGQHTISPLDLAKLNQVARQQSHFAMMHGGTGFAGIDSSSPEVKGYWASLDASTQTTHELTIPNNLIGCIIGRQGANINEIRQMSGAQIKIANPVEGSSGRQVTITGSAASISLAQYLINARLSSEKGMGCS
inactive: [1] 0.034 | [2] -0.037 | [3] 0.112 | [4] 0.067 | Nexturastat A -0.038 | vemurafenib 0.022 | [5] 0.097 | [6] -0.011 | givinostat 0.013 | barasertib 0.021 | [7] -0.1 | [8] 0.04 | epoxomicin 0.025 | [9] -0.065 | [10] 0.025 | [11] 0.039 | rosiglitazone 0.035 | [12] 0.009 | [13] -0.129
active: volasertib -0.268

POLR2I (UniProt P36954)
inactive: [1] -0.063 | [2] -0.011 | [3] -0.015 | [4] 0.001 | Nexturastat A 0.055 | vemurafenib -0.086 | [5] -0.081 | [6] -0.057 | givinostat -0.151 | barasertib 0.085 | [7] 0.209 | volasertib 0.232 | [8] 0.055 | epoxomicin 0.007 | [9] 0.017 | [10] -0.208 | [11] -0.107 | rosiglitazone -0.107 | [12] -0.009 | [13] 0.202

PLBD1 (UniProt Q6P4A8)
active: [13] -0.352
inactive: [1] 0.005 | [2] -0.023 | [3] 0.032 | [4] -0.039 | Nexturastat A 0.005 | vemurafenib 0.069 | [5] -0.014 | [6] 0.006 | givinostat -0.013 | barasertib 0.027 | [7] -0.063 | volasertib -0.076 | [8] -0.022 | epoxomicin -0.016 | [9] -0.005 | [10] -0.028 | [11] 0.088 | rosiglitazone -0.049 | [12] -0.01

PGM3 isoform 4 (UniProt O95394)
UniProt O95394, sequence (O95394 whole entry, looked up): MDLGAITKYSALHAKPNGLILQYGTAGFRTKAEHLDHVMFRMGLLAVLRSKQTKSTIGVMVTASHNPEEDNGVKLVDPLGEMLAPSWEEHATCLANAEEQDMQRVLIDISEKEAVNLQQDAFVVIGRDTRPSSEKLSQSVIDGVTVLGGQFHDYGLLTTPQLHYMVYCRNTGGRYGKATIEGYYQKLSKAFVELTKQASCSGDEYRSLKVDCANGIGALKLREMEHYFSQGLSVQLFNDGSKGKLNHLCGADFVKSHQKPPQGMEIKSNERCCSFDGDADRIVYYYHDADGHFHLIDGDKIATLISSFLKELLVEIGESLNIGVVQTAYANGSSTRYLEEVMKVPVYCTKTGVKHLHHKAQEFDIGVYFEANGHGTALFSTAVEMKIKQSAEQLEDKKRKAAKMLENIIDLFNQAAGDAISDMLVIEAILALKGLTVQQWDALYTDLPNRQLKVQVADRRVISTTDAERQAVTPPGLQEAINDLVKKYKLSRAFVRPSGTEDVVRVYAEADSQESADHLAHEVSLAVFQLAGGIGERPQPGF
active: [13] -0.235
inactive: [1] 0.013 | [2] -0.073 | [3] 0.021 | [4] 0.04 | Nexturastat A -0.01 | vemurafenib 0.017 | [5] 0.04 | [6] 0.008 | givinostat -0.044 | barasertib 0.017 | [7] 0.003 | volasertib 0.052 | [8] 0.092 | epoxomicin 0.014 | [9] -0.034 | [10] -0.038 | [11] 0.026 | rosiglitazone 0.066 | [12] -0.084

POLD1 (UniProt P28340)
active: volasertib -0.239
inactive: [1] -0.083 | [2] -0.028 | [3] 0.018 | [4] 0.022 | Nexturastat A 0.02 | vemurafenib 0.033 | [5] 0.071 | [6] 0.006 | givinostat 0.021 | barasertib 0.005 | [7] -0.061 | [8] 0.053 | epoxomicin 0.123 | [9] 0 | [10] -0.005 | [11] 0.027 | rosiglitazone -0.029 | [12] -0.03 | [13] -0.171

PEX7 (UniProt O00628)
UniProt O00628, sequence (O00628 whole entry, looked up): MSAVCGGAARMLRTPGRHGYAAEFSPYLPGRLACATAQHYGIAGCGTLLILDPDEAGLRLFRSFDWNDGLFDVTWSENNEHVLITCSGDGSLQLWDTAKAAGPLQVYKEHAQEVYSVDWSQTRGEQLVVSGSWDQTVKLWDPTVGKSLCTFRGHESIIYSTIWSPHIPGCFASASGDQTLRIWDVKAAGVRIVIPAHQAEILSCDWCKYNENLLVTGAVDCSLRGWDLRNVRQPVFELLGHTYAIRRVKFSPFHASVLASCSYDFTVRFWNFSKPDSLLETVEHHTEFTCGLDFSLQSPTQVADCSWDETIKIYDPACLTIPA
inactive: [1] 0.061 | [2] -0.011 | [3] 0.025 | [4] -0.066 | Nexturastat A -0.041 | vemurafenib -0.049 | [5] 0.007 | [6] -0.035 | givinostat -0.107 | barasertib -0.089 | [7] 0.038 | volasertib 0.005 | [8] -0.027 | epoxomicin 0.075 | [9] -0.044 | [10] -0.01 | [11] 0.091 | rosiglitazone -0.045 | [12] -0.067 | [13] 0.023

PRUNE1 (UniProt Q86TP1)
active: volasertib -0.417
inactive: [1] 0.056 | [2] -0.014 | [3] -0.005 | [4] -0.028 | Nexturastat A 0.161 | vemurafenib 0.129 | [5] 0.036 | [6] 0.022 | givinostat 0.056 | barasertib 0.105 | [7] -0.083 | [8] 0.067 | epoxomicin 0.012 | [9] -0.035 | [10] -0.024 | [11] -0.018 | rosiglitazone 0.04 | [12] -0.079 | [13] -0.089

PPP2R5C isoform 4 (UniProt Q13362)
inactive: [1] -0.016 | [2] 0.004 | [3] 0.014 | [4] -0.064 | Nexturastat A 0.016 | vemurafenib 0.074 | [5] -0.004 | [6] -0.027 | givinostat -0.001 | barasertib 0.057 | [7] -0.069 | volasertib -0.127 | [8] 0.042 | epoxomicin 0.19 | [9] 0.018 | [10] -0.099 | [11] -0.048 | rosiglitazone 0.052 | [12] -0.003 | [13] -0.11

PDE4DIP isoform 4 (UniProt Q5VU43)
UniProt Q5VU43, sequence (Q5VU43 whole entry, looked up): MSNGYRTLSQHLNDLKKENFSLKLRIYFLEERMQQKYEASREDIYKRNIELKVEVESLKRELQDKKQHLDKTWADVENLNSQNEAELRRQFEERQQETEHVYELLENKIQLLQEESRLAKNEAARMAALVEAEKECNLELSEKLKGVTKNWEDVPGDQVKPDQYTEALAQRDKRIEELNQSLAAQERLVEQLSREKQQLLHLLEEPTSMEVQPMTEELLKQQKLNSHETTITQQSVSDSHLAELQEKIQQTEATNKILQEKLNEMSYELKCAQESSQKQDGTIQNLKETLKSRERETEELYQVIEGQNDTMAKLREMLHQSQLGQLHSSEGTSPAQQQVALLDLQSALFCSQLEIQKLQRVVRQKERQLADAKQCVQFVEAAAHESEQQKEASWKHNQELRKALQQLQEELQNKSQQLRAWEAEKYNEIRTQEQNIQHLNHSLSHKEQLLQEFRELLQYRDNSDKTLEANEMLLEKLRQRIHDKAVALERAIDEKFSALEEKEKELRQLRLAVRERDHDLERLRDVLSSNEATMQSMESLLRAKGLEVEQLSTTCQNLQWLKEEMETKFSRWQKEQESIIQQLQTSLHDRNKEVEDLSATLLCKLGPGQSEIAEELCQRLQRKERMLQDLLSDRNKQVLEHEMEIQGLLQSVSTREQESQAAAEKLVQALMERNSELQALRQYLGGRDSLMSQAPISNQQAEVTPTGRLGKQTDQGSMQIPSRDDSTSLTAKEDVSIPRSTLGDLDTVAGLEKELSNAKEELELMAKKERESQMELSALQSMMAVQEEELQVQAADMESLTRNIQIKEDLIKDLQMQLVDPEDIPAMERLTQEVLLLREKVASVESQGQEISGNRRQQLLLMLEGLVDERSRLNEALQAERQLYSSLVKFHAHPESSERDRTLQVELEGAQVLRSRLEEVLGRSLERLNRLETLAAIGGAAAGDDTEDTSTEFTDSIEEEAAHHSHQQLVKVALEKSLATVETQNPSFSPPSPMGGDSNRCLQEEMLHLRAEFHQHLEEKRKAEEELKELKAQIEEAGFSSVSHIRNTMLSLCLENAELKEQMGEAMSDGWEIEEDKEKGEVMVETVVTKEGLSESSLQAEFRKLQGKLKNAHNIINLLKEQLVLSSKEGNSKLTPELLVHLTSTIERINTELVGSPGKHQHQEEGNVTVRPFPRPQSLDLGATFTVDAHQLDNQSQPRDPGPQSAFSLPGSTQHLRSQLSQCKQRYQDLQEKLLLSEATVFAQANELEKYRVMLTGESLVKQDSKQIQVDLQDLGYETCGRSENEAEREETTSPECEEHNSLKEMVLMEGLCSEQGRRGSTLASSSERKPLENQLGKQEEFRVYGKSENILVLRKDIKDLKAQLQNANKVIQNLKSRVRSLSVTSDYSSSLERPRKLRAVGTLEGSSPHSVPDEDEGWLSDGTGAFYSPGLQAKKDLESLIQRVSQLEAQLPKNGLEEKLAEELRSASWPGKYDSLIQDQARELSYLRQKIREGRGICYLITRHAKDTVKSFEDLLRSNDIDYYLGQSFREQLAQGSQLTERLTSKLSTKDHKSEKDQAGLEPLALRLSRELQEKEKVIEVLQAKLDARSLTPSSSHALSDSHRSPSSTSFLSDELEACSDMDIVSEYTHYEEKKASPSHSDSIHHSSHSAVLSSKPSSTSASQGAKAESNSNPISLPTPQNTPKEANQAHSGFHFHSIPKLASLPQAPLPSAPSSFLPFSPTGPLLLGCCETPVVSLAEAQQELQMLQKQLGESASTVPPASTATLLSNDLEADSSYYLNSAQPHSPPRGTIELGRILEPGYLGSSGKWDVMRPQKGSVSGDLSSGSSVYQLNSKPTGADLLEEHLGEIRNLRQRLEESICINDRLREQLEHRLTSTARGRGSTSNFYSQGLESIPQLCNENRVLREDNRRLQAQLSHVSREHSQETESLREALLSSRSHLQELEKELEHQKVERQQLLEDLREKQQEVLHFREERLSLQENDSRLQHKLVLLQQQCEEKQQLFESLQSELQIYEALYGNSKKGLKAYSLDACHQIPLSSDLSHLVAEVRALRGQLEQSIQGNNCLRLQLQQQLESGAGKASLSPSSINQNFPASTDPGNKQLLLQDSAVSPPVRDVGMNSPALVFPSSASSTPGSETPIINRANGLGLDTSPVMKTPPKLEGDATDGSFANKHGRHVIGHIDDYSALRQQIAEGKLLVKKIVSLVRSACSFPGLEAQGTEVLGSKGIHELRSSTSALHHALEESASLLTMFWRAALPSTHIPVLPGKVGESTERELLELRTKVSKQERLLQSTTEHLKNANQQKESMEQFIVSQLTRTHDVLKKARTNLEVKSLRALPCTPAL
active: Nexturastat A 0.358
inactive: [1] -0.027 | [2] -0.049 | [3] -0.012 | [4] -0.044 | vemurafenib -0.034 | [5] -0.01 | [6] -0.023 | givinostat 0.021 | barasertib 0.083 | [7] 0.013 | volasertib 0.005 | [8] -0.071 | epoxomicin -0.012 | [9] -0.004 | [10] -0.009 | [11] -0.035 | rosiglitazone 0.003 | [12] -0.046 | [13] 0.006

PDE12 (UniProt Q6L8Q7)
inactive: [1] 0.049 | [2] 0.006 | [3] 0.024 | [4] 0.026 | Nexturastat A -0.064 | vemurafenib -0.006 | [5] 0.03 | [6] -0.01 | givinostat -0.027 | barasertib 0.014 | [7] -0.035 | volasertib -0.056 | [8] -0.008 | epoxomicin 0.04 | [9] 0.003 | [10] -0.038 | [11] 0.026 | rosiglitazone 0.028 | [12] -0.078 | [13] -0.014

PLBD2 (UniProt Q8NHP8)
UniProt Q8NHP8, sequence (Q8NHP8 whole entry, looked up): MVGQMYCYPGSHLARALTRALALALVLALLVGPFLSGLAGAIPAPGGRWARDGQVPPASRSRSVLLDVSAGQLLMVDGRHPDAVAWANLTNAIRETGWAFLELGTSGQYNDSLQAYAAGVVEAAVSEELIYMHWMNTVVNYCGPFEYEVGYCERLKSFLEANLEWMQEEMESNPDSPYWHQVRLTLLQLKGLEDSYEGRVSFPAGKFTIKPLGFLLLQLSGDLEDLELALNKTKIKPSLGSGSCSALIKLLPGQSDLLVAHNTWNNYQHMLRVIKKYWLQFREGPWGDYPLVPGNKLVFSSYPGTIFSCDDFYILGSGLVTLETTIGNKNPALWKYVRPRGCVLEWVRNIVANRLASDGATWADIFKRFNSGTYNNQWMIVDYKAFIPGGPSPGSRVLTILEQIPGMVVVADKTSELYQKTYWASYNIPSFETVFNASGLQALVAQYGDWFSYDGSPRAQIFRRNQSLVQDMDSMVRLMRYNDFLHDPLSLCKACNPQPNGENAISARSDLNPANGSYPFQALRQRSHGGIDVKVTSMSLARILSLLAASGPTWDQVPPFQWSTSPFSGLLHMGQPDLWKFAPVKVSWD
inactive: [1] -0.053 | [2] 0.058 | [3] 0.02 | [4] -0.051 | Nexturastat A -0.053 | vemurafenib -0.028 | [5] 0.001 | [6] -0.008 | givinostat 0.004 | barasertib -0.013 | [7] -0.188 | [8] -0.034 | epoxomicin -0.015 | [9] 0.024 | [10] 0.029 | [11] 0.008 | rosiglitazone 0.009 | [12] -0.029 | [13] -0.21
active: volasertib -0.222

PRIM2 (UniProt P49643)
UniProt P49643, sequence (P49643 whole entry, looked up): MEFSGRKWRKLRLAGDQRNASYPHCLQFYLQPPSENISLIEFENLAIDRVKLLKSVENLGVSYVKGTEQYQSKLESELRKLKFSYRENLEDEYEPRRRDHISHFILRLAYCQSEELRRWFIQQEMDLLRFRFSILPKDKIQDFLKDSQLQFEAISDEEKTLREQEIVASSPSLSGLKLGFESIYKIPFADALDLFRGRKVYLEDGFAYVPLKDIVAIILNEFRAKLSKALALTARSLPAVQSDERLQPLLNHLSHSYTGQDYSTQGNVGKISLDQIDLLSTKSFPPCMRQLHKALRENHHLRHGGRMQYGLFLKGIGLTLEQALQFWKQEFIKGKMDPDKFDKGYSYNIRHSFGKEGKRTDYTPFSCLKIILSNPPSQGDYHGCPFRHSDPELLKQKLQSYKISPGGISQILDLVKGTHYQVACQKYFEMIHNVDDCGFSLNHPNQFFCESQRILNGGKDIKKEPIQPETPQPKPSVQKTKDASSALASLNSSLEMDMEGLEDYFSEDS
active: volasertib -0.285
inactive: [1] -0.028 | [2] -0.018 | [3] -0.019 | [4] 0.054 | Nexturastat A 0.017 | vemurafenib 0.054 | [5] 0.03 | [6] 0.023 | givinostat 0.085 | barasertib 0.08 | [7] -0.119 | [8] 0.147 | epoxomicin 0.02 | [9] -0.041 | [10] -0.07 | [11] 0.076 | rosiglitazone 0.065 | [12] 0.013 | [13] -0.131

PTRH2 (UniProt Q9Y3E5)
inactive: [1] 0.009 | [2] -0.007 | [3] 0.032 | [4] 0.144 | Nexturastat A -0.078 | vemurafenib -0.05 | [5] -0.009 | [6] -0.025 | givinostat -0.064 | barasertib -0.022 | [7] -0.004 | volasertib -0.09 | [8] 0.013 | epoxomicin -0.018 | [9] -0.003 | [10] -0.067 | [11] 0.057 | rosiglitazone 0.001 | [12] -0.042 | [13] 0.018

PDCD6 (UniProt O75340)
active: volasertib -0.283
inactive: [1] 0.013 | [2] 0.039 | [3] -0.001 | [4] 0.032 | Nexturastat A -0.032 | vemurafenib -0.025 | [5] 0.023 | [6] -0.089 | givinostat -0.017 | barasertib 0.004 | [7] -0.157 | [8] -0.006 | epoxomicin 0.031 | [9] -0.005 | [10] -0.01 | [11] 0.007 | rosiglitazone 0.025 | [12] -0.041 | [13] -0.057

PCYT1A (UniProt P49585)
UniProt P49585, sequence (P49585 whole entry, looked up): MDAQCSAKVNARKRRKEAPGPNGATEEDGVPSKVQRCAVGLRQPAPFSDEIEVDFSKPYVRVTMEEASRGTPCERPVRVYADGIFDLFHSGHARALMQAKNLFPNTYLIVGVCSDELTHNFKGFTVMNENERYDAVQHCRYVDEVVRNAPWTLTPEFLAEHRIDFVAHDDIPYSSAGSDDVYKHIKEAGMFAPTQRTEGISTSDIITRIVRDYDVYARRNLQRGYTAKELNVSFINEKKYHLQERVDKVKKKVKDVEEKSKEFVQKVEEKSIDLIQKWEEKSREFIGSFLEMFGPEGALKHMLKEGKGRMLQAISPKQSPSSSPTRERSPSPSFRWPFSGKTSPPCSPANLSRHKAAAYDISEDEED
active: volasertib -0.332
inactive: [1] -0.049 | [2] -0.038 | [3] -0.045 | [4] 0.035 | Nexturastat A -0.034 | vemurafenib 0.052 | [5] 0.043 | [6] -0.092 | givinostat -0.024 | barasertib 0.044 | [7] -0.219 | [8] 0.042 | epoxomicin 0.028 | [9] -0.029 | [10] -0.019 | [11] 0.017 | rosiglitazone 0.008 | [12] -0.022 | [13] -0.111

PRPF38A (UniProt Q8NAV1)
inactive: [1] 0.005 | [2] -0.023 | [3] -0.058 | [4] 0.017 | Nexturastat A 0.019 | vemurafenib -0.118 | [5] -0.089 | [6] 0.065 | givinostat 0.005 | barasertib -0.024 | [7] -0.029 | volasertib -0.016 | [8] 0 | epoxomicin 0.048 | [9] -0.011 | [10] 0.031 | [11] 0.051 | rosiglitazone 0.031 | [12] -0.037 | [13] -0.081
